Assay [1] concerns the target Alpha-galactosidase (Coffea arabica) (UniProt Q42656). The assay can be described thus: Counterscreen for Glucocerebrosidase Inhibitors: qHTS Assay for Coffee Bean alpha-Galactosidase at pH 4.5 (AID 957). Further: series mostly up to about 77 µM. The method in brief:
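Coffee bean alpha-galactosidase 2 nM, substrate 4-MU-alpha-Gal 80 uM, pH 4.5 citrate/Tween-20, 20 min RT. Cpd titration 0.7 nM–77 uM. Stop pH 10, fluorescence 365/440 nm; Hill-equation AC50.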

The target is the same in assay [2]. The assay can be described thus: Counterscreen for Glucocerebrosidase Inhibitors: qHTS Assay for Coffee Bean alpha-Galactosidase at pH 5.9 (AID 998). The method in brief: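 Green coffee bean enzyme (2 nM) with 4-methylumbelliferyl alpha-D-galactopyranoside (80 uM) in 50 mM citric acid, 0.005% Tween-20, pH 5.9, 20 min at room temperature; compounds 0.7 nM–77 uM. Stopped at pH 10, fluorescence Ex365/Em440; Hill-fit AC50.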

Active and inactive are the calls of the source. The call rests on the fitted dose curve; in most records, active means well fitted curve in the direction sought with a large enough effect; inconclusive means small, poorly fitted or top-dose-only effect, or another doubt; inactive means no such curve, though single readings can be large; an effect the other way counts as inactive or inconclusive.

Chain of Alpha-galactosidase (Coffea arabica) (Q42656 whole entry, looked up): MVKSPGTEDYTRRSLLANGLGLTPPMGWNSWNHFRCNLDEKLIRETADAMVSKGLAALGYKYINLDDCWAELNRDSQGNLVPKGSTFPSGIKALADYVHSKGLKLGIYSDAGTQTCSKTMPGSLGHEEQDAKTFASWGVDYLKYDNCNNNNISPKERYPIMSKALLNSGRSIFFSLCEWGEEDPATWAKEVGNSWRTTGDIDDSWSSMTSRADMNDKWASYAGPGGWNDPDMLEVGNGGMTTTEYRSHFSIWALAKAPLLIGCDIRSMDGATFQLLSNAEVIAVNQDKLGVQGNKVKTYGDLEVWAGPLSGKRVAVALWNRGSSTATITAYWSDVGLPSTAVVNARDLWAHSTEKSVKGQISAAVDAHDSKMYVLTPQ

Consider `Cc1cn([C@H]2C[C@H](N=[N+]=[N-])[C@H](CO)O2)c(=O)[nH]c1=O`, for which the result in assay [1] and in assay [2] was inactive.
`Oc1cc2c(c(Cl)c1O)CCNC[C@H]2c1ccccc1`: the result in assay [1] and in assay [2] was inactive.
For the compound `CN(C)C/C=C(\c1ccc(Br)cc1)c1cccnc1`, the compound was classed as inactive in assay [1] and in assay [2].
Turning to `C[C@@](N)(C(=O)O)c1ccc(C(=O)O)cc1`, the compound was classed as inactive in assay [1] and in assay [2].
On to `CC[C@H](C)N(C)C(=O)c1cc2ccccc2c(-c2ccccc2Cl)n1`, for which the call in assay [1] and in assay [2] was inactive.
On to `CC(C)(Oc1ccc([C@@H]2CC2(Cl)Cl)cc1)C(=O)O`, for which the compound was called inactive in assay [1] and in assay [2].
As for `C[C@@H]1CCN=C(N)S1`, the call in assay [1] and in assay [2] was inactive.
With `c1ccc([C@@H]2CN3CCSC3=N2)cc1`, the call in assay [1] and in assay [2] was inactive.
As to `NC(=NCc1ccc(Cl)c(Cl)c1)NC(=O)c1nc(Cl)c(N)nc1N`, the compound was classed as inactive in assay [1] and in assay [2].
For `Nc1ncnc2c1ncn2[C@@H]1O[C@@H](CO)[C@H](O)[C@@H]1O`, the outcome in assay [1] and in assay [2] was inactive.
For `Oc1ccc([C@@H]2CNCc3sccc32)cc1O`, the compound was classed as inactive in assay [1] and in assay [2].
As to `COc1ccccc1OC[C@H](O)CN1CCN(CC(=O)Nc2c(C)cccc2C)CC1`, the compound was classed as inactive in assay [1] and in assay [2].
`S=C(Nc1ccccc1)Nc1nccs1`: the compound was called inactive in assay [1] and in assay [2].
Take `CN1CCc2cc(O)c(O)cc2[C@H](c2ccccc2)C1`: the compound was classed as inactive in assay [1] and in assay [2].
As for `C[C@@H](C(=O)O)c1cccc(C(=O)c2ccccc2)c1`, the outcome in assay [1] and in assay [2] was inactive.
On to `CC(N)=NCCC[C@H](N)C(=O)O`, for which the call in assay [1] and in assay [2] was inactive.
For `CN(C)C(=O)/N=N\C(=O)N(C)C`, the compound was classed as inactive in assay [1] and in assay [2].
Consider `CN(C)[C@@H]1C(=O)C(C(N)=O)=C(O)[C@]2(O)C(=O)C3=C(O)c4c(O)ccc(Cl)c4[C@H](O)[C@H]3C[C@@H]12`, for which the compound was classed as inactive in assay [1] and in assay [2].
`Nc1nc(Cl)nc2c1ncn2[C@@H]1O[C@@H](COP(=O)(O)OP(=O)(O)OP(=O)(O)O)[C@@H](O)[C@H]1O`: the call in assay [1] and in assay [2] was inactive.
`CCCN[C@@H](C)C(=O)Nc1ccccc1C`: the result in assay [1] and in assay [2] was inactive.
`[N-]=[N+]=Nc1ccc(C(=O)CSC[C@@H](NC(=O)CC[C@@H](N)C(=O)O)C(=O)NCC(=O)O)cc1`: the compound was classed as inactive in assay [1] and in assay [2].
Take `CC(=O)O[C@@H](C)C[N+](C)(C)C`: the result in assay [1] and in assay [2] was inactive.
As for `CCCCCCCCCCCCCCCC(=O)O[C@H](CC(=O)O)C[N+](C)(C)C`, the compound was called inactive in assay [1] and in assay [2].
Turning to `CO/N=C(\C(=O)N[C@@H]1C(=O)N2C(C(=O)O)=C(COC(C)=O)CS[C@@H]12)c1csc(N)n1`, the result in assay [1] and in assay [2] was inactive.
For the compound `N[C@H](Cc1cccc(-c2ccccc2CP(=O)(O)O)c1)C(=O)O`, the result in assay [1] and in assay [2] was inactive.
As to `O=C(c1ccccc1)c1ccc2n1CC[C@H]2C(=O)O`, the result in assay [1] and in assay [2] was inactive.
Turning to `O=C(O)[C@H]1CN(CCCP(=O)(O)O)CCN1`, the compound was classed as inactive in assay [1] and in assay [2].
Regarding `O=C(O)CC[C@@H](NC(=O)c1ccccc1C(=O)O)C(=O)O`, the compound was called inactive in assay [1] and in assay [2].
Regarding `CN1[C@@H]2CC[C@H]1CC(OC(=O)[C@@H](CO)c1ccccc1)C2` (stereo partly drawn), the compound was called inactive in assay [1] and in assay [2].
On to `N[C@H](C(=O)N[C@@H]1C(=O)N2C(C(=O)O)=C(Cl)CS[C@@H]12)c1ccccc1`, for which the outcome in assay [1] and in assay [2] was inactive.
For the compound `Fc1ccc(C(c2ccc(F)cc2)N2CCN(C/C=C\c3ccccc3)CC2)cc1`, the outcome in assay [1] and in assay [2] was inactive.
For the compound `CCn1cc(C(=O)O)c(=O)c2cc(F)c(N3CCN[C@@H](C)C3)c(F)c21`, the compound was called inactive in assay [1] and in assay [2].
`NC(=O)c1ncn([C@@H]2O[C@@H](CO)[C@@H](O)[C@H]2O)c1O`: the result in assay [1] and in assay [2] was inactive.
Regarding `Nc1ccc(CCNc2ncnc3c2ncn3[C@@H]2O[C@@H](CO)[C@H](O)[C@@H]2O)cc1`, the call in assay [1] and in assay [2] was inactive.
`CC(C)NC[C@H](O)c1cc(O)cc(O)c1`: the compound was classed as inactive in assay [1] and in assay [2].
For `CC(C)NC[C@H](O)c1ccc(NS(C)(=O)=O)cc1`, the result in assay [1] and in assay [2] was inactive.
Regarding `Nc1c2c(nc3ccccc13)CCC[C@H]2O`, the result in assay [1] and in assay [2] was inactive.
Turning to `O=C1N=C(O)CN1/N=C\c1ccc(-c2ccc([N+](=O)[O-])cc2)o1`, the outcome in assay [1] and in assay [2] was inactive.
Take `C[C@@H]1O[C@@H](n2cc(F)c(=O)[nH]c2=O)[C@H](O)[C@@H]1O`: the result in assay [1] and in assay [2] was inactive.
`CCOC(=O)[C@@]12C[C@@H]1/C(=N/O)c1ccccc1O2`: the call in assay [1] and in assay [2] was inactive.
Take `CCCCC[C@H](O)CCCC(=O)O`: the compound was classed as inactive in assay [1] and in assay [2].
With `CN(C)CC[C@@H](c1ccccc1)c1ccccn1`, the call in assay [1] and in assay [2] was inactive.
Regarding `O=C1CC[C@H](N2C(=O)c3ccccc3C2=O)C(=O)N1`, the compound was classed as inactive in assay [1] and in assay [2].
In the case of `CCCCCC[C@@H]([C@H](C)O)n1cnc2c(N)ncnc21`, the compound was called inactive in assay [1] and in assay [2].
Regarding `OC[C@@H]1O[C@@H](n2cnc3c(NC4CCCC4)ncnc32)[C@@H](O)[C@H]1O`, the compound was called inactive in assay [1] and in assay [2].
Regarding `C=C1C(=O)O[C@@H]2[C@@H]1CC/C(C)=C\CC[C@@]1(C)O[C@H]21`, the call in assay [1] and in assay [2] was inactive.
With `CSC(N)=NCCC[C@@H](N)C(=O)O`, the call in assay [1] and in assay [2] was inactive.
Take `O=C(O)/C=C\c1cnc[nH]1`: the outcome in assay [1] and in assay [2] was inactive.
With `OCCN1CCN(CC/C=C2\c3ccccc3Sc3ccc(C(F)(F)F)cc32)CC1`, the compound was called inactive in assay [1] and in assay [2].
Take `Nc1ncnc2c1ncn2[C@@H]1CCCO1`: the outcome in assay [1] and in assay [2] was inactive.
On to `COc1cc2nc(N3CCN(C(=O)[C@H]4COc5ccccc5O4)CC3)nc(N)c2cc1OC`, for which the compound was classed as inactive in assay [1] and in assay [2].
Regarding `C[C@@H](CCc1ccc(O)cc1)NCCc1ccc(O)c(O)c1`, the result in assay [1] and in assay [2] was inactive.
For the compound `N[C@H](C(=O)O)[C@@H]1C[C@@H]1C(=O)O`, the compound was classed as inactive in assay [1] and in assay [2].
`COc1ccc([C@H]2Sc3ccccc3N(CCN(C)C)C(=O)[C@H]2OC(C)=O)cc1`: the result in assay [1] and in assay [2] was inactive.
Take `S=C(S)O[C@@H]1C[C@@H]2C[C@H]1[C@@H]1CCC[C@H]21`: the compound was called inactive in assay [1] and in assay [2].
Take `CCOC(=O)C1=C(C)NC(C)=C(C(=O)OC)[C@H]1c1cccc([N+](=O)[O-])c1`: the compound was classed as inactive in assay [1] and in assay [2].
On to `NS(=O)(=O)c1cc2c(cc1Cl)N[C@@H]([C@@H]1C[C@@H]3C=C[C@H]1C3)NS2(=O)=O`, for which the compound was classed as inactive in assay [1] and in assay [2].
For `Oc1cc2c(cc1O)[C@H](c1ccccc1)CNCC2`, the call in assay [1] and in assay [2] was inactive.
For `NC(=O)c1cc[n+](CC2=C(C(=O)O)N3C(=O)[C@@H](NC(=O)[C@H](c4ccccc4)S(=O)(=O)[O-])[C@@H]3SC2)cc1`, the compound was called inactive in assay [1] and in assay [2].

(Values after PubChem BioAssay (NCATS).)
